Shown are actives, neighbours in structure and some others; about 7.1% of the full set was active somewhere.
M1 ag: M1 muscarinic receptor agonists, primary screen, CHO-M1 cells, Fluo-4 calcium, agonist mode; 64,000 tested, 3% active; Muscarinic acetylcholine receptor M1; B-score at 10 µM; AID 626, 2007; Fluo-4 calcium fluorescence; active compounds read high;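 active = fluorescence rise, raw or as B-score row- and column-corrected plate score, outside the 99.7% band of its plate's samples, either direction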
Pyk2 oligo antag: antagonists of Pyk2 self-association, primary screen, Q293 cells, FERM NanoBiT luminescence, HTS; active compounds read low; z-score (the deposit names both 25 µM and 10 µM); 99,000 tested, 0.83% active; AID 1347419, 2020;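 active = Z-score of -3 or lower, scaled per plate to the spread of control and sample wells; inactive = z-score above -3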;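 also: negative z-score means lost luminescence so less FERM oligomerization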
Target sequence (Q14289 whole entry, looked up): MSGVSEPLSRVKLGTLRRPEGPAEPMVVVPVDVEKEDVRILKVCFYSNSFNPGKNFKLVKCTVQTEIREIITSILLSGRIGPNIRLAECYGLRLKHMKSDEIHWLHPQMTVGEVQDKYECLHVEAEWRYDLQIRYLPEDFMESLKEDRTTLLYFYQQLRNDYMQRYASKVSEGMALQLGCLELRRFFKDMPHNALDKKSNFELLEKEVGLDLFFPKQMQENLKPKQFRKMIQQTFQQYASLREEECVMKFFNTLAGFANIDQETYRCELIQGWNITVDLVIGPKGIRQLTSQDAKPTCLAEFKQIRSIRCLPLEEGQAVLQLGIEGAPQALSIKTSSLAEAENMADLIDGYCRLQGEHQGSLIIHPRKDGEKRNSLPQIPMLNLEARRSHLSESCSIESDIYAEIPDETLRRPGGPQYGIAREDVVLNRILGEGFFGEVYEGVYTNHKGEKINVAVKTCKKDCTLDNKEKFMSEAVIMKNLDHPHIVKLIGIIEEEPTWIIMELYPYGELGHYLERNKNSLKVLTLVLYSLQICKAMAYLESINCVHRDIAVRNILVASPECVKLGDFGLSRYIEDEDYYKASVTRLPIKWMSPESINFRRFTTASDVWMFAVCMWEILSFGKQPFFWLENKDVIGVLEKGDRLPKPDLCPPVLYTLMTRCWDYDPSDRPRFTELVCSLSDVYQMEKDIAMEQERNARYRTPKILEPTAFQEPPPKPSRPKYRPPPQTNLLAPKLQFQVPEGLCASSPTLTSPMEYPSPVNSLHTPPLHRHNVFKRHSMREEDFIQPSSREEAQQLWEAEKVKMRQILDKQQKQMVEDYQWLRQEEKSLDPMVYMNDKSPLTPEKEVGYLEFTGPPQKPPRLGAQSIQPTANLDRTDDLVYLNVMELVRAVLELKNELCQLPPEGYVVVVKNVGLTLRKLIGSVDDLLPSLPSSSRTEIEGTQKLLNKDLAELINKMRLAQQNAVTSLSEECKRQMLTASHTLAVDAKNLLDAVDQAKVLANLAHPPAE
M1 antag: antagonists of rat M1 muscarinic receptor | Muscarinic acetylcholine receptor M1 (Rattus norvegicus), P08482 | CHO-M1 cells, Fluo-4 calcium, ACh EC80 antagonist mode; active compounds read low | B-score at 10 µM | 64,000 tested, 3.4% active | AID 628, 2007;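 active = calcium fluorescence response, raw or row-and-column corrected B-score, differing from the plate sample mean either way at a set confidence level, mostly lower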
Cav3 T inh: Cav3.2 calcium influx blockers – cell-based, Fluo-4 calcium fluorescence, FDSS, MLSMR library, primary screen | Voltage-dependent T-type calcium channel subunit alpha-1H (Homo sapiens), O95180 | Cav3.2-expressing cells; active compounds read low | B-score at 10 µM | 100,000 tested, 4% active | AID 449739, 2010;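 active = single-dose well whose peak fluorescence ratio is a statistical outlier from its plate by either plate-standardised score or position-corrected B-score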
The depositor's hits bear a star; · = no result given.

SMILES	M1 ag	Pyk2 oligo antag	M1 antag	Cav3 T inh
CCCCOC(=O)c1[nH]c2c(c1C)C(=O)CC(c1cc(OC)c(OC)c(OC)c1)C2 (centres undefined)	-0.00289	·	-0.507	-0.00658
COc1ccc(NC(=S)NC(NC(=O)c2cccc(Cl)c2)C(Cl)(Cl)Cl)c([N+](=O)[O-])c1 (centres undefined)	·	-1.15	·	-4.85*
CC(=O)Nc1ccccc1Sc1ccccc1	0.767	-0.42	-0.0502	0.0336
COC(=O)c1ccc(NC(=O)CN(Cc2ccc(Cl)cc2)S(C)(=O)=O)cc1	·	-0.31	·	-0.786
COC(=O)C1=NN(N=O)C2(CC(=O)N(c3cc(C)cc(C)c3)C2=O)C1 (centres undefined)	·	-0.37	·	·
O=C(CN1CCC(Cc2ccccc2)CC1)Nc1ccc2c(c1)OCCO2	·	·	·	-4.07*
Cc1csc(C(=O)O)c1-n1cccc1	·	-0.04	·	-0.318
COC(=O)c1cc2c(=O)n3ccccc3nc2n(C(C)C)c1=N	-0.72	·	-0.293	·
Cc1ccc2cc(CN(Cc3ccc4c(c3)OCO4)Cc3nnnn3Cc3ccco3)c(=O)[nH]c2c1	2.22	0.58	0.0326	-6.69*
Cc1cccc(C)c1OCC(=O)Nc1cccc(NC(=O)c2ccco2)c1	-0.106	-0.26	0.582	-4.8*
CCN(CC)S(=O)(=O)c1ccc(NC(=O)Cn2c(=O)sc3ccccc32)cc1	-2.44	-0.5	0.0553	-6.05*
CCNc1nc2c(c(=O)n(C)c(=O)n2C)n1Cc1ccc(Cl)cc1	2.56*	·	-0.715	·
Cn1c(=O)c2c(SCC(=O)N3CCN(c4ccccc4)CC3)nc(C3CC3)nc2n(C)c1=O	4.79*	·	-2.28*	-0.00132
Cc1ccc(CNc2cc(-c3nn4c(C)nnc4s3)ccc2C)s1	-0.0442	-0.32	0.15	-2.08
Cc1ccc(CNC(=O)C2CC(c3ccccc3F)=NO2)cc1 (centres undefined)	·	·	·	-2.09
COc1ccc(-c2nc(N3CCCC3)nc3nn4c(C)cc(C)nc4c23)cc1	0.094	·	0.101	·
CCN(CC)S(=O)(=O)c1ccc(NC(=O)CCC2CCCCC2)cc1	·	-0.83	·	-4.42*
Cc1[nH]nc(-c2ccc(O)c(C)c2O)c1Oc1ccccc1	·	-3.37*	·	-4.76
COC(=O)c1c(S(=O)(=O)NCc2ccccc2)sc(C(=O)O)c1C	·	0.09	·	0.0342
O=c1c2cn[nH]c2nc(SCc2ccc3c(c2)OCCO3)n1-c1ccccc1	-0.448	-3.7*	0.55	-3.42
CCCC(=O)NCCc1ccc(S(N)(=O)=O)cc1	·	0.46	·	0.0206
Cc1ccc(S(=O)(=O)Nc2cccnc2)cc1	·	-0.13	·	-0.227
Cn1c(=O)c2c(nc(NCc3cccnc3)n2Cc2ccc(Cl)cc2)n(C)c1=O	·	-1.18	·	-7.19*
Cc1ccc(Nc2c([N+](=O)[O-])cc(C(=O)N3CC(=O)Nc4ccccc43)cc2[N+](=O)[O-])c(C)c1	·	-3.37*	·	-0.134
N=c1c2c(-c3ccccc3)c(-c3ccccc3)n(Cc3ccccc3)c2ncn1CCO	·	-1.5	·	-5.23*
SMILES	M1 ag	Pyk2 oligo antag	M1 antag	Cav3 T inh
CCn1cnc2scc(-c3ccccc3)c2c1=O	-1.19	-0.25	10.4*	-0.0546
c1ccc(-c2ccccc2OCCCN2CCCC2)cc1	·	0.34	·	·
CC(C)Cn1cnc2c(c(-c3ccccc3)c(-c3ccccc3)n2Cc2ccco2)c1=N	·	0.97	·	-8.35*
C=C(C)C(=O)OC1(C(F)(F)F)Oc2cc(C)ccc2NC1=O (centres undefined)	·	-0.23	·	0.0259
COc1ccc(CNC(=O)c2nnn(Cc3ccc(OC)cc3)c2N)cc1	0.124	·	0.106	-5.24*
Fc1ccc(CSc2nnc(Cc3sc(-c4ccccc4)nc3-c3ccccc3)o2)cc1	·	-0.63	·	0.674
CC1(C)CC(=O)c2cc(C(=O)NCc3ccco3)c(=O)n(-c3ccccc3)c2C1	0.175	-0.09	-0.0725	4.14*
CC(C)(C)CC(C)(C)NC(=S)NC1CCN(Cc2ccccc2)CC1	·	1.07	·	·
COc1cc(NS(=O)(=O)c2ccc(C)c(C)c2)c(OC)cc1Cl	·	-1.6	·	-6.63*
Cc1c(C(=O)NCC2CCCO2)oc2ccc(S(=O)(=O)N3CCCCC3)cc12 (centres undefined)	0.151	·	-0.422	·
CCCCCCCCn1c(N2CCN(c3cccc(Cl)c3)CC2)nc2c1c(=O)[nH]c(=O)n2C	·	-0.02	·	-1.98
O=C(Cc1coc(-c2ccc(F)cc2)n1)N1CCOCC1	0.173	-0.35	-0.531	1.03
CN1CCN(C(=O)c2c(NC(=O)c3ccco3)sc3c2CCC(C(C)(C)C)C3)CC1 (centres undefined)	1.59	-4.61*	0.97	0.63
COc1ccccc1-c1noc(CCC(=O)Nc2cccc(C(F)(F)F)c2)n1	-0.086	-1.74	-0.582	-7.58*
CCNc1nc2c(c(=O)n(Cc3ccccc3)c(=O)n2C)n1Cc1ccccc1	0.613	-3.48*	0.669	-1.79
O=C(NNC1=C(C(=O)C(F)(F)F)CCC1)c1cccc(Cl)c1	·	0.45	·	-7.56*
CCOc1cc2[nH]c(=O)n(CC3CCC(C(=O)NC(C)CC)CC3)c(=O)c2cc1OCC (centres undefined)	0.46	·	1.08*	·
COc1ccc(N2CCN(C(c3cc(OC)ccc3OC)c3nnnn3Cc3ccco3)CC2)cc1 (centres undefined)	·	-3.18*	·	-1.97
COc1ccc(CN(C(=O)CN2C(=O)C(C)Oc3ccccc32)C2CCCC2)c(OC)c1 (centres undefined)	0.0587	-2.52	-0.739	-4.42*
CCOC(=O)c1sc2nc(CC(=O)OC)nc(N3CCN(c4ccccn4)CC3)c2c1C	4.98	-1.87	-0.79	-2.91*
Cc1oc2c(c1C(=O)NCc1cc(C(=O)O)co1)CCCC2	-0.185	0.03	0.119	0.167
Cc1cc2oc3c(c(=O)c2cc1C)C(c1ccc(C(C)C)cc1)N(CCCN1CCOCC1)C3=O (centres undefined)	-0.199	·	-0.137	·
Cc1nc2nc(-c3ccc(Cl)cc3)cn2nc1C	·	0.8	·	·
Cc1ccc2nc(C3CCN(S(=O)(=O)c4ccc5ccccc5c4)CC3)[nH]c2c1	·	-0.87	·	-2.13
COc1ccc(NS(=O)(=O)c2ccc(OC)c(OC)c2)cc1OC	·	0.68	·	0.204
SMILES	M1 ag	Pyk2 oligo antag	M1 antag	Cav3 T inh
CN1C2=NCCN2C(=O)c2ccccc21	·	0.29	·	1.01
COc1ccccc1C(=O)Nc1nnc(-c2ccc(Cl)cc2)o1	-0.0013	·	0.531	-2.09
CC(C)(C)n1nnnc1C(c1cccnc1)N(Cc1ccccc1)Cc1ccco1 (centres undefined)	·	-0.69	·	·
O=C(c1ccccc1Nc1ccc(SC(F)F)cc1)N1CCCCCC1	·	0.25	·	-6.83*
O=C(Cn1c(=O)sc2ccccc21)Nc1ccccc1	·	-0.91	·	1.48
Cc1ccc(NC(=O)CCCC(=O)O)c(Br)c1	-0.0773	0.28	-0.00536	·
CC1Cc2ccccc2N1C(=O)CSc1nnnn1C(C)C (centres undefined)	·	0.36	·	0.0732
